Data taken from PubChem BioAssay.
Measured potencies and affinities stand elsewhere. Results filed as inconclusive are left out. Activity calls are given as the source filed them.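 The calls were made as follows: active = falling signal with fitted half-maximal potency no higher than twice the top valid tested dose; inconclusive = poor fit quality, or flat fit spanning -70% to -30%; inactive = potency over limit, rising signal, or flat fit inside 30%.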

Assay: fungal growth arrest, C. neoformans – Alamar Blue, cherry-picks, dose response (AID 686998)
Conditions: Cryptococcus neoformans growth, 24 h; series mostly up to 35 µM

outcome, inactive:
CCC(=O)N1[C@@H]2Cn3c(ccc(C4=CCCCC4)c3=O)[C@H]1[C@@H](C(=O)N[C@H](C)c1ccccc1)[C@@H]2CO
CCC(=O)N[C@@H]1C=C[C@H](CC(=O)NCC2CCCCC2)O[C@H]1CO
O=C(CSc1ncnc2c1cnn2-c1ccc(Cl)cc1)NCc1ccc2c(c1)OCO2
CO[C@H]1CN(C)C(=O)c2ccc(NC(=O)C3CC3)cc2OC[C@@H](C)N(Cc2ccc(F)cc2)C[C@@H]1C
C[C@@H]1CN([C@@H](C)CO)C(=O)c2cc(C3=CCCCC3)cnc2O[C@H]1CN(C)C(=O)Cc1cccnc1
CN(C)C(=O)c1ccc(-c2ccc([C@H]3[C@H]4CN(CCC(F)(F)F)CCCCN4[C@H]3CO)cc2)cc1
CC(C)NC(=O)N(C)C[C@@H]1OCCCC[C@H](C)Oc2ccc(NC(=O)Cc3ccccc3)cc2C(=O)N([C@H](C)CO)C[C@H]1C
C[C@H]1CN([C@@H](C)CO)C(=O)Cc2cc(NC(=O)C3CC3)ccc2O[C@H]1CN(C)Cc1ccc(-c2ccccc2)cc1
Cc1cccc(C)c1NC(=O)C(C)N1CCCCC1 (configuration not stated)
COc1ccc(CN(C)C[C@H]2OCCCC[C@@H](C)Oc3ccc(NC(=O)c4ccccc4)cc3C(=O)N([C@H](C)CO)C[C@@H]2C)cc1
C[C@H](CO)N1C[C@H](C)[C@H](CN(C)CC2CCCCC2)Oc2ccc(NC(=O)Nc3ccc4c(c3)OCO4)cc2C1=O
COc1cccc(S(=O)(=O)N2C[C@@H](O)COC[C@H]3O[C@H](CC(=O)N4CCN(C)CC4)CC[C@@H]32)c1
